RORgamma inh – ROR gamma (mouse) transcription inhibition; Potency, µM (highest dose often 53.6 µM), for inactives: at the top dose activity change, negative = inhibition, usual class: inhibitors; hit rate 5.4% among 310,000; Drosophila S2 Gal4-RORgamma UAS-luciferase reporter, 20 h; further: nearly all actives have a fitted effect of over 60% in size
Target sequence (P51450 whole entry, looked up, the tested form may be a part): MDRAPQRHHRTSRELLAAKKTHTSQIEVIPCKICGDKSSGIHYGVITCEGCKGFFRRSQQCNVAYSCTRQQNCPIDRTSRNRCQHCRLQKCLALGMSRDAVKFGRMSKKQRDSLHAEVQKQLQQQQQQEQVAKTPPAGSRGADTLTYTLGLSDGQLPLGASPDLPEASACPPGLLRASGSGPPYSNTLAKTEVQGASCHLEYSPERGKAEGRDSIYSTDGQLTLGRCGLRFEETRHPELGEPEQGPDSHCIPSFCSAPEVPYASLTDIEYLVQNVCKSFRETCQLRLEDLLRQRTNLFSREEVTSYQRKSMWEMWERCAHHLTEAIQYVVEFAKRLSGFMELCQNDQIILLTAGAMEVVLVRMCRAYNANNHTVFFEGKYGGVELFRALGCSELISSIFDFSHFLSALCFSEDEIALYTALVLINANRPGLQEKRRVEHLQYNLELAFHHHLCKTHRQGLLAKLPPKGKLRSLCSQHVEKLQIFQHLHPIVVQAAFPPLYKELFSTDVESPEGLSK
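Stable Schneider cell line, Gal4 DNA-binding domain fused to ROR gamma, UAS-luciferase. Cmpd 1 hr RT → CuSO4 700 uM final → 20 hr RT → luciferase reagent 10 min → luminescence.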
DT40 TDP1 CPT – DT40-hTDP1 cell growth loss with CPT. hit rate 12% among 420,000. AID 686979. chicken DT40 Tdp1-/-;hTDP1 cells + 20 nM CPT, ATP luminescence, 48 h. Potency, µM (series often up to 46.2 µM), inactives show at the top dose activity change, negative = growth inhibition, hits mostly inhibitors; further: nearly all actives have a fitted effect of over 55% in size
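Chicken DT40 Tdp1-/- cells complemented with human TDP1, 400 cells/well, exposed to compounds plus 20 nM camptothecin for at least 48 h at 37 C; viability read as ATP content by CellTiter-Glo luminescence.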
Gal4-VP16 FLuc – inhibits Gal4-VP16 luciferase reporter, ROR gamma counter-screen; Drosophila S2 Gal4-VP16 UAS-luciferase, luminescence, 20 h; hit rate 3.5% among 310,000; AID 2546; Potency, µM (titrated, usually from 53.6 µM), for the others: at the highest dose activity, negative = inhibition, most hits filed as inhibitors;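 further: Gal4-VP16 expression switched on by copper sulfate through the metallothionein promoter; nearly all actives have a fitted effect of over 50% in size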
DT40 TDP1 no CPT – qHTS for Inhibitors of human tyrosyl-DNA phosphodiesterase 1 (TDP1): qHTS in cells in absence of CPT; hit rate 15% among 420,000; DT40 Tdp1-/- hTDP1 cells, no CPT, ATP luminescence, 48 h; Potency, µM (titrated, usually from 46.2 µM), for inactives: at the highest dose activity change, negative = growth inhibition, most hits filed as inhibitors; further: nearly all actives have a fitted effect of over 55% in size
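Compound effects on proliferation are scored in DT40 Tdp1-/-;hTDP1 cells in the absence of CPT. ATP levels (CellTiter-Glo luminescence) are recorded after a ≥48 hr, 37 °C incubation.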
TDP1 block – TDP1 (human) enzyme inhibition; Potency, µM (series often up to 130 µM), inactives show at the highest dose activity change, negative = inhibition, usual class: inhibitors; recombinant TDP1, AlphaScreen DNA substrate cleavage; Q9NUW8; hit rate 0.28% among 350,000; further: nearly all actives have a fitted effect of over 40% in size
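E. coli-derived human Tdp1, 1 nM final. Cpd preinc 15 min RT; substrate 15 nM final, 5 min RT; AS bead mix 10 ug/ml final, 10 min RT. Signal loss = tyrosine-FITC cleavage. No-enzyme wells = max signal.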
Numbers without * were called inactive; [ ] = remark or other dose. Shown are actives, neighbours in structure and some others; about 19% of the full set was active somewhere. The call rests on the fitted dose curve; in most records, active means well fitted curve in the direction sought with a large enough effect; inconclusive means small, poorly fitted or top-dose-only effect, or another doubt; inactive means no such curve, though single readings can be large; an effect the other way counts as inactive or inconclusive. On the % scale 0 is the no-effect control and ±100 the full control effect; potency means the concentration at half of the fitted maximal effect.

What do the screens show for `NC(=S)N/N=C\c1c2ccccc2cc2ccccc12`?
RORgamma inh: -145.8%; DT40 TDP1 CPT: 14.6µM*; Gal4-VP16 FLuc: inconclusive; DT40 TDP1 no CPT: inconclusive; TDP1 block: 5.5%

What do the screens show for `CCOC(=O)c1ccc(NC(=O)c2nc[nH]c2C(=O)N(C)Cc2ccccc2)cc1`?
RORgamma inh: 10µM*; DT40 TDP1 CPT: inconclusive; Gal4-VP16 FLuc: inconclusive; DT40 TDP1 no CPT: inconclusive; TDP1 block: 7.5%

How did O=C(C1CCCC1)N1CCC(CC2CC(c3ccc(Cl)cc3)=NO2)(C(=O)NCC2CCCCC2)CC1 (stereo not given) do in these assays?
RORgamma inh: 9.2%; DT40 TDP1 CPT: -23.5%; Gal4-VP16 FLuc: 2.2%; DT40 TDP1 no CPT: -21.4%

What do the screens show for `CCN(C(=O)c1ccc2c(OC)n(CC)nc2c1)c1ccc(OC)cc1`?
RORgamma inh: -18.8%; DT40 TDP1 CPT: -8.3%; Gal4-VP16 FLuc: -4.3%; DT40 TDP1 no CPT: -3.1%; TDP1 block: 5.2%

Results for CCC(=O)N(CCC(c1ccc(C)cc1)c1ccco1)Cc1ccco1 (stereo not given) ?
RORgamma inh: 24.0%; DT40 TDP1 CPT: inconclusive; Gal4-VP16 FLuc: 27.7%; DT40 TDP1 no CPT: 23.1µM*; TDP1 block: 5.9%

How did C[C@@H]1CN([C@H](C)CO)S(=O)(=O)c2ccc(C#Cc3ccccc3)cc2O[C@@H]1CN(C)C(=O)CN(C)C do in these assays?
DT40 TDP1 CPT: 16.4µM*; DT40 TDP1 no CPT: 25.9µM*

What do the screens show for `O=[N+]([O-])c1ccc(NC(=S)NCCc2ccc(F)cc2)cc1`?
RORgamma inh: inconclusive; DT40 TDP1 CPT: 16.4µM*; Gal4-VP16 FLuc: inconclusive; DT40 TDP1 no CPT: 16.4µM*; TDP1 block: 4.1%

What do the screens show for `O=C(Nc1cc(Br)ccc1O)c1cc(-c2ccco2)on1`?
RORgamma inh: -6.0%; DT40 TDP1 CPT: -2.3%; Gal4-VP16 FLuc: 5.0%; DT40 TDP1 no CPT: inconclusive; TDP1 block: 11.4%

What do the screens show for `Cc1cc(C)c(NC(=O)CSc2nc3c([nH]c4ccccc43)c(=O)n2C)c(C)c1`?
DT40 TDP1 CPT: inconclusive; DT40 TDP1 no CPT: inconclusive; TDP1 block: -4.4%

How did CC(=O)Nc1ccc(NC(=O)C(C)OC(=O)/C(C#N)=C/c2ccc(N(C)C)cc2)cc1 (stereo not given) do in these assays?
DT40 TDP1 CPT: -0.1%; DT40 TDP1 no CPT: -12.5%; TDP1 block: 3.3%[0.505 µM]

How did COc1cccc(C(=O)NC(=S)Nc2cccnc2)c1 do in these assays?
RORgamma inh: inconclusive; DT40 TDP1 CPT: 5.6%; Gal4-VP16 FLuc: -25.3%; DT40 TDP1 no CPT: -3.3%; TDP1 block: -4.1%

How did O=C(Nc1nc2c(s1)CCCC2)c1ccc(Br)o1 do in these assays?
RORgamma inh: inconclusive; DT40 TDP1 CPT: inconclusive; Gal4-VP16 FLuc: inconclusive; DT40 TDP1 no CPT: 14.6µM*; TDP1 block: 4.2%

What do the screens show for `CC1CCc2c(nc3ncnn3c2N2CCN(c3ccccc3)CC2)C1` (stereo not given)?
RORgamma inh: 6.9%; DT40 TDP1 CPT: inconclusive; Gal4-VP16 FLuc: -5.8%; DT40 TDP1 no CPT: inconclusive; TDP1 block: 1.9%

What do the screens show for `Cc1onc(-c2ccccc2Cl)c1C(=O)Nc1ccc(OCC(=O)N2CCOCC2)cc1`?
RORgamma inh: -9.0%; DT40 TDP1 CPT: -14.0%; Gal4-VP16 FLuc: -7.5%; DT40 TDP1 no CPT: -4.0%; TDP1 block: -3.2%

How did CC1CC(C)CN(C(=O)c2ccc(NC(=O)c3ccc(=O)[nH]c3)cc2)C1 (stereo not given) do in these assays?
RORgamma inh: -1.3%; DT40 TDP1 CPT: 0.0%; Gal4-VP16 FLuc: -2.3%; DT40 TDP1 no CPT: -22.8%; TDP1 block: 1.3%

What do the screens show for `COc1cccc(-c2oc3c(c2C#CC2(N)CCCCC2)C(O)CCC3)c1` (stereo not given)?
DT40 TDP1 CPT: 18.4µM*; DT40 TDP1 no CPT: 18.4µM*

What do the screens show for `COc1ccc(-c2nc(C)ncc2-c2ccccc2)c(O)c1`?
RORgamma inh: -15.8%; DT40 TDP1 CPT: -16.5%; Gal4-VP16 FLuc: -10.2%; DT40 TDP1 no CPT: -8.8%

What do the screens show for `O=C(c1ccc(-c2ccccc2)c(F)c1)C1CCCN(CCCn2cccn2)C1` (stereo not given)?
RORgamma inh: -32.2%; DT40 TDP1 CPT: 16.4µM*; Gal4-VP16 FLuc: 7.7%; DT40 TDP1 no CPT: inconclusive

How did C[C@@]12CCC3[C@@](CCC4[C@@]3(C)CCC[C@@]4(C)C(=O)NC3CCCCC3)(CC1=O)C2 (stereo not given in full) do in these assays?
DT40 TDP1 CPT: 18.4µM*; DT40 TDP1 no CPT: 23.1µM*; TDP1 block: 0.3%

Results for COC(=O)c1cc(S(=O)(=O)Nc2cccc(-c3ccno3)c2)c[nH]1 ?
DT40 TDP1 CPT: 11.6µM*; DT40 TDP1 no CPT: 7.31µM*

Results for Cc1oc2ncnc(N3CCCCC3)c2c1C(=O)NCC1CCN(Cc2ccc(F)cc2)CC1 ?
DT40 TDP1 CPT: -26.0%; DT40 TDP1 no CPT: -22.6%; TDP1 block: -4.2%

What do the screens show for `Nc1c2c(nc3ccccc13)CCCC2=O`?
RORgamma inh: -36.2%; DT40 TDP1 CPT: 5.7%; Gal4-VP16 FLuc: -23.1%; DT40 TDP1 no CPT: -5.7%; TDP1 block: 4.2%

Results for CCc1nnc(NC(=O)c2ccc(Br)o2)s1 ?
RORgamma inh: 7.7%; DT40 TDP1 CPT: -1.7%; Gal4-VP16 FLuc: -3.0%; DT40 TDP1 no CPT: -1.2%

What do the screens show for `COc1ccccc1C(=O)Nc1ccc(OCC(=O)N2C(C)CCCC2C)cc1` (stereo not given)?
DT40 TDP1 CPT: -13.5%; DT40 TDP1 no CPT: inconclusive; TDP1 block: 0.3%

Results for COC(=O)C1C(=O)C2=C(CC1C)NC(C)=C(C(=O)OC1CCCCC1)C2c1ccc(N(C)C)cc1 (stereo not given) ?
RORgamma inh: inconclusive; DT40 TDP1 CPT: inconclusive; Gal4-VP16 FLuc: -10.5%; DT40 TDP1 no CPT: 16.4µM*; TDP1 block: 2.4%

What do the screens show for `CCN(Cc1ccccc1)S(=O)(=O)c1ccc(F)c(C(=O)Nc2cc(C(F)(F)F)ccc2Cl)c1`?
DT40 TDP1 CPT: 16.4µM*; DT40 TDP1 no CPT: 23.1µM*; TDP1 block: -5.2%

How did CCC(C)c1ccc(NC(=O)C2CCCN(c3ncccn3)C2)cc1 (stereo not given) do in these assays?
RORgamma inh: 16.3%; DT40 TDP1 CPT: 20.6µM*; Gal4-VP16 FLuc: -7.7%; DT40 TDP1 no CPT: 18.4µM*; TDP1 block: -2.1%

Results for Cc1nc(C)c(-c2ccnc(/N=C/NO)n2)s1 ?
RORgamma inh: 7.2%; DT40 TDP1 CPT: -5.1%; Gal4-VP16 FLuc: -4.1%; DT40 TDP1 no CPT: -16.5%; TDP1 block: 1.4%

How did O=[N+]([O-])c1ccc(S(=O)(=O)NNC(=S)NCCc2ccccc2)cc1 do in these assays?
RORgamma inh: 8.91µM*; DT40 TDP1 CPT: -5.5%; Gal4-VP16 FLuc: 11.2µM*; DT40 TDP1 no CPT: 2.7%; TDP1 block: 5.8%

How did COc1cc(/C=N/Nc2cccc3cccnc23)cc(OC)c1O do in these assays?
RORgamma inh: 10µM*; DT40 TDP1 CPT: inconclusive; Gal4-VP16 FLuc: inconclusive; DT40 TDP1 no CPT: 16.4µM*; TDP1 block: 7.9%

Screens deposited in PubChem BioAssay by National Center for Advancing Translational Sciences (NCATS).
